Rows were chosen to be rich in hits. Some 21% of all compounds tested hit in one or more screens of this group.
Giardia FBPA inh: inhibitors of Giardia lamblia fructose-1,6-bisphosphate aldolase | purified Giardia FBPA | 0.71% of 290,000 active | AID 2451 | Potency, µM (doses to about 59.6 µM), for inactives: at the highest dose activity, negative = inhibition, most hits filed as inhibitors; note: potency is the fitted concentration of half-maximal effect; % is set by controls: 0 for no effect and ±100 for the full control effect; nearly all actives have a fitted effect of over 55% in size
Target sequence (A8B2U2 whole entry, looked up): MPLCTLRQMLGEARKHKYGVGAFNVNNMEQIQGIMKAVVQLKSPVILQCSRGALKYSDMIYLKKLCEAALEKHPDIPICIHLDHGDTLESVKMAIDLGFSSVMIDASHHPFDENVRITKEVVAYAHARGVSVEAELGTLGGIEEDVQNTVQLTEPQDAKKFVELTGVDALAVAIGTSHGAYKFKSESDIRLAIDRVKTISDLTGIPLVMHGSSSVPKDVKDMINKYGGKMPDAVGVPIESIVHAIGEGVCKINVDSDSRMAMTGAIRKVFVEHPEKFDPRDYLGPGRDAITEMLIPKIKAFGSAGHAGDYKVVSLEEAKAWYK
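Giardia FBPA (40 nM reagent) was preincubated 10 min at RT with compound (up to 57.5 uM final), then substrate plus GAPDH/TPI/NAD/arsenate coupling system with diaphorase/resazurin was added; resorufin fluorescence (525/598 nm) was read after 20 min.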
Pf growth 96h: P. falciparum growth inhibition at 96 hour, primary screen for plastid delayed-death inhibitors; P. falciparum luciferase reporter growth, 96 h; Potency, µM (highest dose often 28.7 µM), inactives show top-dose activity change, negative = inhibition, usual class: inhibitors; 6.9% of 320,000 active; note: potency is the fitted concentration of half-maximal effect; % is set by controls: 0 for no effect and ±100 for the full control effect
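Compounds incubated with erythrocytes infected by luciferase-expressing P. falciparum (2% hematocrit, 0.05% parasitemia final) for 96 hours, 37 C in 5% CO2. Growth inhibition scored as decreased luciferase luminescence.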
Pf growth 48h: P. falciparum growth inhibition at 48 hours (one generation); P. falciparum luciferase growth in erythrocytes, 48 h; Potency, µM (doses to about 28.7 µM), for the others: top-dose activity change, negative = inhibition, usual class: inhibitors; 5.9% of 310,000 active; AID 504832; note: potency is the fitted concentration of half-maximal effect; % is set by controls: 0 for no effect and ±100 for the full control effect
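A one-generation exposure of luciferase-tagged malaria parasites in RPMI 1640/Albumax erythrocyte culture, 37 C and 5% CO2. Inhibition is inferred from decreased luminescence after adding detection reagent.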
Cycloheximide cs: counter-screen hit for Shiga toxin inhibitors, cycloheximide | 12% of 300,000 active | cell reporter, cycloheximide protein synthesis inhibition counterscreen | max response, % | AID 2314; in the data active = max response mostly above about 13%, no sharp cut-off; inactive = mostly below about 14%; note: read at 38.3 µM for the half of the compounds with a filed dose; 0% is about no effect
Shiga inhibitor: inhibitors of Shiga toxin in Vero cells. Vero cells, Shiga toxin protein synthesis inhibition reporter. inhibition, % at 38.7 µM. 9.2% of 290,000 active. AID 2315; in the data active = inhibition mostly above about 28%, no sharp cut-off; inactive = mostly below about 43%; note: 0% is about no effect
NS1 function inh: influenza NS1 inhibition; Potency, µM (titrated, usually from 46.1 µM), without a hit: at the top dose activity, positive = more growth; 0.4% of 270,000 active; calls by dose curve; note: potency is the fitted concentration of half-maximal effect; actives are rising curves; nearly all actives have a fitted effect of over 50% in size
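Growth recovery, yeast-based: influenza A NS1 expressed in S. cerevisiae causes slow growth, and suppressors are detected by OD600. The parent strain without NS1 is used as positive control.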
Numbers without * were called inactive; u = inconclusive; x = no result shown; [ ] = remark or other dose. Unless noted, calls come from the whole dose curve; as a rule, active = well fitted curve in the direction sought with a large enough effect; inconclusive = small, poorly fitted or top-dose-only effect, or another doubt; inactive = no such curve, though single readings can be large; an effect the other way counts as inactive or inconclusive.

SMILES | Giardia FBPA inh | Pf growth 96h | Pf growth 48h | Cycloheximide cs | Shiga inhibitor | NS1 function inh
COc1ccc(CNS(=O)(=O)c2ccccc2Br)cc1 | 4% | -8% | 0% | 20 | 13 | -1%
COc1cc(C(C)=O)ccc1OCC(=O)Nc1ccc(Cl)c(S(=O)(=O)N2CCOCC2)c1 | x | 2.1µM* | 4.1µM* | x | x | x
O=CC(O)C(O)C(O)C(O)CO (stereo not given) | 0% | x | x | -8 | 1 | x
CCCC(=N)C1=C(O)CC(CC(C)SCC)CC1=O (stereo not given) | 0% | 19% | -6% | 8 | 7 | -100%
Cn1cnc2cc(NC(=O)c3cccs3)ccc21 | 10% | 34% | 138% | 41* | 69* | -3%
O=C(c1ccc2ccccc2n1)N1CCN(Cc2c(F)cccc2Cl)CC1 | 7% | 1% | 5% | -4 | 5 | -28%
CC(=O)Nc1ccc2nc(-c3cccn3C)[nH]c2c1 | -1% | 14% | 70% | 17* | x | 1%
O=C(NN=C1CCCCCCCCCCC1)c1ccncc1 | u | 42% | 13% | 9 | 5 | x
CCC(CO)Nc1ccc(-c2n[nH]c(=O)c3ccccc23)cc1[N+](=O)[O-] (stereo not given) | 9% | u | u | 1 | -5 | 0%
Cc1nn(-c2ccccc2)c(N2CCCCC2)c1/C=N/O | 2% | 6% | -16% | -4 | -26 | -3%
COc1cccc(C2C(C(=O)Nc3ccccc3)=C(C)N=c3s/c(=C/c4ccc(OCC(=O)O)cc4)c(=O)n32)c1 (stereo not given) | 7% | 1.2µM* | 7.4µM* | -5 | -13 | u
Cc1n[nH]c(=O)nc1N1CCc2ccccc2C1 | 3% | -11% | 5% | 2 | -22 | 5%
O=C(/C=C/c1ccco1)N(c1ccccn1)c1ccccn1 | u | 0% | -8% | -2 | -11 | x
COc1cc(C2NC(C(=O)O)Cc3c2[nH]c2ccccc32)cc(OC)c1OC (stereo not given) | u | x | 20% | 0 | 22 | 2%
COc1ccc(CNCc2cn(-c3cccc(F)c3)nc2-c2ccc(C)o2)cc1 | -2% | -1% | u | 11* | 15 | 2%
CCn1cc(C(=O)N2CCCCC2)c(=O)c2cc(S(=O)(=O)N3CCC(C)CC3)ccc21 | 6% | 5% | u | 23* | 10 | 0%
CCOC(=O)C1=C(C)Nc2ccccc2N/C1=N\S(=O)(=O)c1ccccc1 | x | u | -8% | x | x | x
CC(C)(C)Cc1nnc(NC(=O)CCC2CCCCC2)s1 | -2% | 2% | 12% | -1 | -11 | -1%
Cc1cccc(NC(=O)CN2C(=S)NC(C)(C)CC2C)c1 (stereo not given) | -12% | 10µM* | -3% | -2 | -4 | -5%
Cc1ccc(OCc2cc(C(=O)Nc3ccccc3)oc2C)cc1 | -8% | 3% | x | 51* | 85* | -64%
O=c1nc(N2CCCC2)nc(Nc2ccccc2)[nH]1 | 17% | 15µM* | 0% | -3 | 7 | -6%
COCCNC(=O)/C(C#N)=C/c1cc(C)n(-c2ccc(C)cc2)c1C | -8% | 7% | 0% | 49* | 63* | -7%
Cc1ccc(Cn2cc(C=O)c(-c3ccc(C)cc3)n2)cc1 | -1% | 15% | 32% | 52* | 78* | -16%
Cc1cccc(C)c1NC(=O)C1CCCN1S(=O)(=O)c1ccccc1 (stereo not given) | 6% | 0% | 2% | -3 | -8 | -6%
COc1cc(/C=C2/C(=N)N3C(SC)=NSC3=NC2=O)ccc1OC(=O)c1ccco1 | 12% | u | 13% | 29* | 84 | 0%
SMILES | Giardia FBPA inh | Pf growth 96h | Pf growth 48h | Cycloheximide cs | Shiga inhibitor | NS1 function inh
CC1CC(=O)N(c2ccc(NCCc3ccccc3)c([N+](=O)[O-])c2)C1=O (stereo not given) | 16% | 18% | 19% | 31* | 68* | x
COc1ccc(-c2nc(CS(=O)CC(=O)NC3CCCCC3C)c(C)o2)cc1 (stereo not given) | 9% | -12% | -7% | -5 | 2 | 21%
Cc1nc2ccccc2n1CC(O)Cn1c2ccccc2c2ccccc21 (stereo not given) | -6% | x | 12µM* | -3 | -11 | -35%
OCC1(CCc2ccccc2)CCN(Cc2cc(F)ccc2-n2cccn2)CC1 | 1% | 34% | u | 1 | -29 | -5%
CN(C)/C=C1/Sc2ccccc2C1=O | -3% | x | 11% | 32* | 34 | -153%
CCC(C)n1cnc2c(c1=O)c1nc3ccccc3nc1n2Cc1ccc2c(c1)OCO2 (stereo not given) | 4% | u | 3.7µM* | 2 | 12 | 15%
COc1ccccc1CNCC(=O)Nc1ccc(N(C)C)cc1 | u | 100% | 109% | 50* | 111* | 2%
Cc1ccc(S(=O)(=O)NC2=C(N3CCN(c4ccccc4F)CC3)C(=O)c3ccccc3C2=O)cc1 | u | u | u | 0 | 29 | 16%
Cc1cccc(CN2CCC(C(=O)Nc3ccc(Oc4cccnc4)cc3)CC2)c1 | -8% | 14% | 13µM* | -3 | -1 | 1%
Cc1cc(C(=O)COc2cccnc2[N+](=O)[O-])c(C)n1Cc1ccco1 | u | 14% | -21% | 14 | 10 | 2%
O=C(COC(=O)COc1ccc(Cl)cc1)NC1CCCCCC1 | x | 31% | 6% | x | x | x
COc1ccc(C(=O)Nc2ncc(C)s2)cc1S(=O)(=O)N1CCOCC1 | x | -22% | -17% | x | x | x
CC(Cl)C(=O)NN=C(c1ccccc1)c1ccccc1 (stereo not given) | -13% | 13% | 4% | 16* | 41 | 5%
C#CCCCO/N=C1/C[C@@H](O)[C@@H](O)[C@@H]2[C@@H]3C(=O)N(Cc4ccccc4)C(=O)[C@H]3CC[C@@H]12 | 4%[12.9 µM] | x | x | x | x | x
c1ccc(OCCCc2nc(-c3ccccn3)no2)cc1 | -8% | x | 93% | 34* | 42* | -10%
Cc1ccccc1Cn1c(NC2CCCC2)nc2c1c(=O)[nH]c(=O)n2C | -3% | u | -1% | -4 | -2 | 9%
COc1ccc(/C(N)=N/OC(=O)CCCN2C(=O)c3ccccc3C2=O)cc1OC | 1% | 7% | -7% | -3 | 17 | x
COc1ccc(C)cc1NC(=O)CSc1nnc(-c2ccc(C)cc2)o1 | -1% | -8% | x | 3 | 24 | -6%
COc1ccc(N2CCN(c3ncnc4c3cnn4-c3ccc(C)cc3C)CC2)cc1 | -8% | 138% | u | -1 | -4 | -2%
CCC(NC(=O)c1ccccc1NC(=O)C(C)(C)C)C(=O)N1CCCC1 (stereo not given) | 3% | 16% | -3% | -7 | -13 | -12%
O=C(Nc1ccc(Cl)cn1)c1ccccc1F | 2% | 36% | 212% | 32* | 88* | -18%
CCOc1cc(/C=N/NC(N)=S)cc(Br)c1OCc1ccccc1C | 0% | x | 13µM* | 2 | -22 | -8%
CCOCCn1c(=O)c2c(nc3n2CC(C)CN3CCc2ccccc2)n(C)c1=O (stereo not given) | -1% | u | -14% | -5 | -4 | 6%
O=C(Nc1ccon1)c1ccc(OC2CCCC2)cc1 | -7% | 5.2µM* | -14% | 64* | 92* | -18%
CSc1nc(-c2ccco2)nn1C(=O)c1ccc(C)cc1 | -14% | -1% | 8% | -2 | 2 | -44%
C#Cc1ccc([C@H]2C=C(C(=O)N3CCN(Cc4ccccc4)CC3)O[C@@H](OCc3ccc(CO)cc3)C2)cc1 | -4% | 2.3µM* | 3.3µM* | -2 | -17 | 13%
Cc1ccc(C(=O)NCCNc2ncc(C(F)(F)F)cc2Cl)cc1[N+](=O)[O-] | -9% | 7.4µM* | u | -1 | -6 | 3%
